Records with an inconclusive call do not appear. Unmarked numbers belong to inactive results. The source made the active and inactive calls. Calls follow the shape of the dose curve; as a rule, active = well fitted cell-killing curve with a large enough effect in the repeat runs; inconclusive = weak or mixed curves; inactive = no such curve, though single readings can be large or run the other way.
% is scaled to controls: 0 for no effect and ±100 for the full control effect; potency is read from the fitted curve at half-maximal effect.

The assay in a line: qHTS assay to identify small molecule agonists of the peroxisome proliferator-activated receptor delta (PPARd) signaling pathway - cell viability counter screen (AID 743211). Also: nearly all actives have a fitted effect of over 55% in size. Particulars: PPARd-bla HEK293H viability, CellTiter-Glo luminescence, 17 h; series mostly up to 62.6 µM; activity change, negative = cytotoxicity: at the top concentration. Summed up: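 Luminescent ATP viability assay (CellTiter-Glo, 30 min RT) in UAS-bla HEK293H cells carrying the PPAR delta reporter construct, 3000 cells/well, after a 17 h compound treatment at 37 C.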
As to `NC(=O)CC[C@@H]1NC(=O)[C@H](Cc2ccccc2)NC(=O)[C@H](Cc2ccc(O)cc2)NC(=O)CCSSC[C@@H](C(=O)N2CCC[C@H]2C(=O)N[C@@H](CCCN=C(N)N)C(=O)NCC(N)=O)NC(=O)[C@H](CC(N)=O)NC1=O`, the “activity change, negative = cytotoxicity” value is 9.25%. Regarding `CCCCCCCCCCCC(=O)NCCCN(C)C`, the Potency is 21.9 µM (active).

With `CCCCCCCC[P+](CCCCCCCC)(CCCCCCCC)CCCCCCCC`, the Potency is 5.46 µM (active). For the compound `CCCC(c1cc(C(C)(C)C)c(O)cc1C)c1cc(C(C)(C)C)c(O)cc1C`, the Potency is 11.1 µM (active). Still for that read-out and setting: under `CC/C(=C(\c1ccc(O)cc1)c1ccc(OCCN(C)C)cc1)c1ccccc1` stands 11 µM (active). The same measure, in the same setting: under `C[C@@H](NCCCc1cccc(C(F)(F)F)c1)c1cccc2ccccc12` stands 11.9 µM (active); under `Oc1cccc(-c2c3nc(c(-c4cccc(O)c4)c4ccc([nH]4)c(-c4cccc(O)c4)c4nc(c(-c5cccc(O)c5)c5ccc2[nH]5)CC4)C=C3)c1`, 13.3 µM (active); under `O=C(Oc1cccc2cccnc12)c1ccccc1`, 3.35 µM (active). On the same count and under the same terms, under `CCCCC(CC)CN=C(N)NC(N)=NCCCCCCN=C(N)NC(N)=NCC(CC)CCCC` (stereo unspecified) stands 6.68 µM (active); under `CC(=O)N1CCN(c2ccc(OC[C@H]3CO[C@](Cn4ccnc4)(c4ccc(Cl)cc4Cl)O3)cc2)CC1`, 34.7 µM (active); under `CC(C)c1ccc2c(c1)CC[C@H]1[C@](C)(CN)CCC[C@]21C`, 11 µM (active). On to `[Cl][Bi]([Cl])([c]1ccccc1)([c]1ccccc1)[c]1ccccc1`, for which the Potency is 5.46 µM (active). On the same count and under the same terms, under `Cc1cc(CCN2CCN(c3nsc4ccccc34)CC2)cc2c1NC(=O)CC2(C)C` stands 21.9 µM (active). On the same count and under the same terms, as for `O=C(Nc1cccc(Cl)c1)OCC#CCCl`, the figure is 38.9 µM (active).

On to `Oc1cc2ccccc2c2ccccc12`, for which the Potency was 6.92 µM (active). For the compound `C[n+]1cc2c3c(ccc2c2ccc4cc5c(cc4c21)OCO5)OCO3`, the Potency is 1.46 µM (active). Same read-out and setting: as for `CCN(Cc1cccnc1)C(=O)c1cccc(Cl)c1[C@]1(C)C(=O)N(Cc2ccc(OC)cc2OC)c2ccc(Cl)cc21`, the figure is 4.08 µM (active). As for `CS(=O)(=O)CCNCc1ccc(-c2ccc3ncnc(Nc4ccc(OCc5cccc(F)c5)c(Cl)c4)c3c2)o1`, the Potency is 9.44 µM (active). Take `CN(C)C(=O)C1(N2CCCCC2)CCN(CC[C@@]2(c3ccc(Cl)c(Cl)c3)CN(C(=O)c3ccccc3)CCO2)CC1`: the Potency was 11.5 µM (active). As to `CCCCCCCCOc1ccccc1C(=O)Nc1ccc(C(=O)OCC[N+](C)(CC)CC)cc1`, the Potency was 26.6 µM (active). For the compound `O=S1(=O)CC(Cl)(Cl)C(Cl)(Cl)C1`, the Potency was 3.09 µM (active).

The values above are taken from PubChem BioAssay (Tox21).
